Data as given in PubChem BioAssay AID1645854 (Buhrlage Lab, Dana-Farber Cancer Institute and Novartis …, 2021).
In all, about 47,000 compounds went through this assay and about 140 (0.3%) were called active. Cut-off read from the data, not from the text of the source: active = inhibition above about 30%; inactive = the rest. The entries come from a sample that favours actives as a whole.

target: Ubiquitin carboxyl-terminal hydrolase 7 (Homo sapiens) (UniProt Q93009); test: blocks human USP7 ubiquitin-rhodamine cleavage (AID 1645854); settings: purified USP7, Ub-rhodamine cleavage fluorescence; at 20 µM; hits give high values
Sequence (Q93009 whole entry, looked up): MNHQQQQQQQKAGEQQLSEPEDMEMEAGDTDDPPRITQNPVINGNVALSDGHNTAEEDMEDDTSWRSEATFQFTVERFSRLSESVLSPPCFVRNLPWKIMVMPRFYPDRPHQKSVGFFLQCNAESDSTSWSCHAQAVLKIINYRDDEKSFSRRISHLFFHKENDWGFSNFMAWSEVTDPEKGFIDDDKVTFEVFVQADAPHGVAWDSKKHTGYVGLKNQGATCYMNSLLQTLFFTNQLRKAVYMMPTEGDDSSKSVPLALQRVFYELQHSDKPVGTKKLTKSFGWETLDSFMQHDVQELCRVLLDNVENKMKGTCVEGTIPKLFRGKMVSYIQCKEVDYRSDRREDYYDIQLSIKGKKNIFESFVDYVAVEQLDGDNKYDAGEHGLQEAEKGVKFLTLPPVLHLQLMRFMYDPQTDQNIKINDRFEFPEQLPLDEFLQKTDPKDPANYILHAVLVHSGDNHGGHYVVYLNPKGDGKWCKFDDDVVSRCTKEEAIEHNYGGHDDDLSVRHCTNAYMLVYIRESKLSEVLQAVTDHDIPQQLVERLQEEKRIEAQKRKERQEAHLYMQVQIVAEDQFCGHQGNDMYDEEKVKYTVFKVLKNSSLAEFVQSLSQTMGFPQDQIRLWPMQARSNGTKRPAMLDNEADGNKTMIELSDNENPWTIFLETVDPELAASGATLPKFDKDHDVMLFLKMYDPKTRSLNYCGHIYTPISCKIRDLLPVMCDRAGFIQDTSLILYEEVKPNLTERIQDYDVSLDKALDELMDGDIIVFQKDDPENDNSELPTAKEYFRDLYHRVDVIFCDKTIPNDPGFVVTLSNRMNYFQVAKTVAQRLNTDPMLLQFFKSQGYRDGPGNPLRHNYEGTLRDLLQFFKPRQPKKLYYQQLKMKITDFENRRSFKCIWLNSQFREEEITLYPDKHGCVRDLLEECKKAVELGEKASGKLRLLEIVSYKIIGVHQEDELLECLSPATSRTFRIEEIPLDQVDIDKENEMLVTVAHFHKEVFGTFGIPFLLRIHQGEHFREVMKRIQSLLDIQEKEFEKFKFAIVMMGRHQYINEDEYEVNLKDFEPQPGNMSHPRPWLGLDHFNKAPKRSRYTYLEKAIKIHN

inhibition, active:
C=C1CCC2[C@](C)(CCC[C@]2(C)C(=O)OC)[C@H]1CCc1ccoc1/C=C/C(=O)O (stereo not given in full) 37.2%
CC1(C)Cc2c(c(-c3ccco3)nc3sc4c(SCCCc5ccccc5)ncnc4c23)CO1 56.7%
Cc1cc(O)c(=O)cc2c1C[C@H]1CC(C)(C)/C=C/C[C@@]3(C)Oc4cc(=O)c(O)cc(C)c4C[C@@H]3C[C@H](O)[C@]1(C)O2 32.8%
Cc1c(-c2nn3c(-c4ccco4)nnc3s2)cccc1[N+](=O)[O-] 35%

inhibition, inactive:
Cc1cnc(C(=O)N2CC[C@@H]3[C@H]2CCCC(=O)N3Cc2ccccc2C(F)(F)F)cn1 -3.69%
CSc1cccc(NC(=O)CCn2c(=O)c3cccn3c3ccccc32)c1 5.36%
CN1CCN(c2ccc(CNS(=O)(=O)c3cccc(F)c3)cc2)CC1 3.64%
COc1ccc(-c2nonc2NC(=O)Cc2ccccc2)cc1OC -0.82%
O=C(c1cc(=O)[nH]c2ccccc12)N1CCN(Cc2cn3ccccc3n2)CC1 -8.75%
Cn1cc(C2=CCN(S(=O)(=O)c3cccc4cccnc34)CC2)c2cccnc21 -2.34%
COc1c2c(cc3c1C(c1nnnn1-c1ccc(C)cc1C)N(C)CC3)OCO2 (stereo not given) 10.7%
CCc1cc(C(=O)NC2CC(C)(C)Cc3nc(N4CCCC4)ncc32)no1 (stereo not given) -17.3%
O=C(COc1cccc2ccc(N3CCC(Cc4ccccc4)CC3)nc12)Nc1cccc(F)c1 5.1%
CCOC(=O)Nc1cc(C)nn1-c1ncnc2c1cnn2-c1ccc(F)cc1 0.0906%
O=C(NCC1CC1)c1ccc2ccc(N3CCN(c4ncccn4)CC3)n2c1 -17.3%
C=C1CCC2[C@](C)(CCC[C@]2(C)C(=O)OC)[C@H]1CCc1ccoc1C[N+](C)(C)Cc1ccccc1 (stereo not given in full) 19.4%
CNS(=O)(=O)c1ccc(CNC(=O)c2cc(-c3ccc(C)cc3)no2)cc1 4.58%
O=C(C1CCN(c2cnc3nccnc3c2)CC1)N1CCN(C2CCCCC2)CC1 -29.4%
Cc1nc2ccccc2c(=O)n1-c1ccc(F)c(NC(=O)c2ccccc2[N+](=O)[O-])c1 3.02%
Cc1nn(CC(=O)c2cc(C)n(-c3ccc4c(c3)OCO4)c2C)c(C)c1[N+](=O)[O-] -2.39%
CC(Nc1nnc(Cc2ccccc2)c(=O)[nH]1)c1ccccc1 (stereo not given) 19.7%
CNc1nc(C2CCN(C(=O)c3ccc4c(c3)OCCO4)C2)nc2c1CN(C)CC2 (stereo not given) -10.6%
Cc1csc2nc(COc3ccccc3NC(=O)c3ccccc3)cc(=O)n12 -2.52%
CC(C)NC(=O)N1CC[C@H]2COC(=O)N(Cc3ccccc3)[C@@H]2C1 3.45%
CC12CCN(CCC(F)(F)F)CCN1C(=O)N(Cc1ccccn1)C2=O (stereo not given) -2.02%
COc1ccc(OC)c(-c2cc(C(=O)N3C[C@@H]4C[C@@]5(C)[C@H](CCC[C@@H]35)N4)[nH]n2)c1 1.2%
Cc1nc(CN2CCn3c(CNC(=O)C4CC4)cnc3C2C)cs1 (stereo not given) -127%
CCN1CCN(Cc2nc3nc(C)cc(N4CCCC4)n3n2)CC1 0.109%
COC(=O)c1ccccc1NC(=O)c1nc(-c2ccccc2)oc1C -0.0638%
CN(Cc1ccccc1)Cc1cn[nH]c1-c1ccc(Cl)cc1 -24%
CCOC(=O)C1(C)C=C(Nc2ccc(C(=O)O)c(O)c2)C(=O)N1c1ccccc1 (stereo not given) -4.45%
O=C(CSc1ncnc2c1sc1cccc(F)c12)N1CCCCCC1 -136%
Cc1nc2sccn2c1CN1C[C@@H](c2ccccn2)[C@@]2(CCCCC(=O)N2)C1 5.2%
COc1c(O)c2c3c(c1O)C(=O)[C@@]1(O)C(=C3C(C)=CC2=O)O[C@@H](C)C1(C)C -76.3%
O=C(NCc1ccc(Cl)cc1)C1CCN(c2nccn3nc(-c4ccccc4)cc23)CC1 -35.4%
CCc1ccc(C(=O)COc2ncnc3scc(-c4ccccc4)c23)cc1 4.6%
O=C(O)COc1cc(O)c2c(=O)cc(-c3ccccc3)oc2c1 -6.31%
Cc1ccc(S(=O)(=O)N2CCN(C(=O)CN3CCc4ccccc43)CC2)cc1 -5.22%
Cc1ccc(-c2cn3ccn(-c4ccc(C)cc4C)c(=O)c3n2)cc1 6.15%
COc1ccc(C(=O)Nc2ccccc2N2CCOCC2)cc1S(=O)(=O)N(C)Cc1ccccc1 2.61%
CC1(C)C(=O)Nc2ccc(S(=O)(=O)NCc3ccc(F)cc3)cc21 1.68%
CN(C(=O)COc1ncnc2c1cnn2-c1ccccc1)C1CCCCC1 1.52%
C/C=C(\C)C(=O)C(C)C1=CC(=O)C2=C(O[C@]3(C)CC[C@@H]4O[C@H](C(C)(C)O)CC[C@@]4(C)[C@@H]3C2)C1=O (stereo not given in full) -44.6%
CCCN1CCN(Cc2nc3nc(C)cc(N4CCCC4)n3n2)CC1 0.57%
O=C(CN1C(=O)[C@@H]2CCCN2c2ncccc21)NCc1ccccc1F -0.124%
CCOC(=O)c1noc2nc(C)n(Cc3nc(-c4ccccc4)oc3C)c(=O)c12 1.79%
COc1cccc(CN2CCCC2c2noc(C3CC3)n2)c1 (stereo not given) 0.378%
C=C1CCC2[C@](C)(CCC[C@]2(C)C(=O)OC)[C@H]1CCc1ccoc1CNCC(=O)O (stereo not given in full) 1.95%
Cc1cnc(C2COCCN2C(=O)c2c(C(C)C)noc2C)[nH]1 (stereo not given) 4.99%
O=S(=O)(Cc1noc(-c2ccc(OC(F)(F)F)cc2)n1)c1ccc(F)cc1 -2.05%
COc1ccc(-c2nnc(-c3ccccc3)o2)cc1S(=O)(=O)N1CCc2ccccc2C1 8.25%
CCCc1cc(=O)oc2cc(OCC(=O)NCc3ccc(OC)cc3)ccc12 1.51%
O=C(c1cccc(F)c1)N1CCN(Cc2cc(=O)c3ccccc3[nH]2)CC1 2.84%
O=C(CCN1CCOC(Cn2cncn2)C1)N1CCCCC1 (stereo not given) 1.57%
CC(C)(C)c1cc(-c2ccccc2)nc(-c2ccccc2)c1 1.78%
O=C(NCc1ccncc1)c1nc(-c2ccc(N3CCCCC3)nc2)no1 -95.1%
Cc1cnn(CC(=O)N2CCCCCC2c2ccncc2)c1 (stereo not given) -1.92%
CN1C(=O)OC2(CCN(S(=O)(=O)c3ccccc3)CC2)c2ccccc21 4.14%
O=C(CN(Cc1ccccc1)S(=O)(=O)c1ccccc1)N1CCCCCC1 -6.83%
CN1C(=O)C2CCCCN2c2ccc(C(=O)NC3CCCC3)cc21 (stereo not given) -1.37%
Cc1nn(C)c(Cl)c1C1CCCN1C(=O)c1ccc(C)n(C)c1=O (stereo not given) 2.77%
O=C(Nc1cccc(S(=O)(=O)N2CCCCCC2)c1)c1ccc(N2CCOCC2)c([N+](=O)[O-])c1 8.97%
COc1ccc(-c2nnc(SCC(=O)c3cc(C)ccc3C)o2)cc1OC 9.96%
CC(=O)N1CCC(NC2(Cc3cc(C(C)(C)C)on3)COC2)CC1 0.342%
CC(C)Cc1nnc(NC(=O)c2cc(=O)[nH]c3ccccc23)s1 -0.0201%
O=C(Nc1nc(-c2ccc3c(c2)CCN3C(=O)c2ccccc2F)cs1)c1cccnc1 26.5%
O=C(C1CCNCC1)N1CCN(c2ccccc2F)CC1 1.05%
Cc1nc(Nc2ccccn2)cc(C2CCCN2C(=O)c2cccnc2)n1 (stereo not given) -7.09%
COc1ccc(-c2nc3ccccc3c3nnc(SCC(N)=O)n23)cc1 6.48%
Cn1c(CNC(=O)c2ccc(=O)[nH]c2)nc2ccccc21 3.71%
CCS(=O)(=O)c1cccc(C(=O)Nc2c(C(N)=O)oc3ccccc23)c1 1.8%
CC(/C=C/C(=O)NO)=C\C(C)C(=O)c1ccc(N(C)C)cc1 (stereo not given) -1.05%
O=C1NC2(CCN(C(=O)Cc3ccc(F)cc3)CC2)N=C1c1ccc(Cl)cc1 -39.3%
Cc1c(S(=O)(=O)Nc2ccccc2F)cc(C(=O)N2CCCCC2)n1C 5.73%
CC1=NOC(CNS(=O)(=O)c2cc(C)ccc2C)C1 (stereo not given) -0.759%
COc1ccccc1NC(=O)CSc1nc2ccccc2n1S(=O)(=O)c1ccc(Br)cc1 -6.03%
Cn1c(CNC(=O)c2cn3ccccc3n2)nc2ccccc21 -4.22%
O=C(NCc1cccnc1)c1cc(-c2ccncc2)n(-c2ccc(F)cc2)n1 0.279%
COC(=O)c1c(C)[nH]c(C(=O)C(C)OC(=O)c2cccc(F)c2)c1C (stereo not given) -2.46%
CC(C)CN1[C@H]2CCN(C(=O)c3cccn3C)CC[C@@H]2Oc2ccccc2S1(=O)=O -3.56%
Cn1c(=O)c2ccc(C3CCN(C(=O)CN4CCCC4)C3)nc2n(C)c1=O (stereo not given) -2.1%
C[C@H](NC(=O)[C@@H]1Cc2c([nH]c3ccccc23)C2c3ccccc3C(=O)N21)C(=O)NC1CC1 (stereo not given in full) -18.8%
Cn1ccc(-c2cc(C(=O)NCCc3ccccn3)c3ccccn23)n1 0.582%
O=C1CC(CNS(=O)(=O)c2cccc(Cl)c2)CN1c1ccccc1 (stereo not given) -3.38%
COc1ccc(-c2cnc(N(C)C)nc2C2CCCCN2)cc1 (stereo not given) -4.92%
